Several values for one entry are separate records, joined by “and”; a condition that tells them apart may be missing. Identical values can stand only once. About 83,000 compounds went through this panel and 20% of them were active in at least one assay; those are over-represented in the sample as a whole.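 Treatment: one concentration, 48 hours, 96-well format. Scoring: percent growth, with anything below 10 considered active.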 Activity calls are given as the source filed them.
What was measured:
Assay in all cases: NCI-60 one-dose screen, 48 h (100 = growth as untreated, 0 = no growth, -100 = all killed)
NCI-H23 lung = settings: 10 µM unless noted
NCI-H226 lung = settings: 10 µM unless noted
NCI-H322M lung = settings: 10 µM unless noted
HOP-62 NSCLC = settings: 10 µM unless noted
NCI-H460 lung = settings: 10 µM unless noted
HOP-92 NSCLC = settings: 10 µM
NCI-H522 lung = settings: 10 µM
786-0 renal = settings: 10 µM unless noted
DU-145 prostate = settings: 10 µM unless noted
K-562 leukemia = settings: 10 µM unless noted
MALME-3M melanoma = settings: 10 µM unless noted
MDA-MB-231 breast = settings: 10 µM unless noted
RXF 393 renal = settings: 10 µM unless noted
SF-268 CNS = settings: 10 µM unless noted
SF-295 CNS = settings: 10 µM unless noted
SF-539 CNS = settings: 10 µM unless noted
UACC-257 melanoma = settings: 10 µM unless noted
M14 melanoma = settings: 10 µM unless noted
A549/ATCC NSCLC = settings: 10 µM unless noted
COLO 205 colon = settings: 10 µM unless noted

Measured: growth

Nc1ccc2c(O)cc(S(=O)(=O)O)cc2c1
inactive: NCI-H23 lung 93.8% and 96.2% | NCI-H226 lung 96% and 91.9% | NCI-H322M lung 103% and 119% | HOP-62 NSCLC 86.1% and 92.4% | NCI-H460 lung 98.4% and 102% | HOP-92 NSCLC 80.9% | NCI-H522 lung 106% and 88.1% | 786-0 renal 98.9% and 105% | DU-145 prostate 114% and 110% | K-562 leukemia 93% and 96.7% | MALME-3M melanoma 122% and 111% | MDA-MB-231 breast 107% and 106% | RXF 393 renal 110% and 89.3% | SF-268 CNS 118% and 101% | SF-295 CNS 99.5% | SF-539 CNS 87.2% and 96% | UACC-257 melanoma 101% and 94.3% | M14 melanoma 98.7%

COc1ccc(N/C=C/C2=[N+](C)c3ccccc3C2(C)C)c(OC)c1
inactive: NCI-H23 lung 79.8% | NCI-H226 lung 83% | NCI-H322M lung 102% | HOP-62 NSCLC 92.7% | NCI-H460 lung 96.3% | NCI-H522 lung 89.9% | A549/ATCC NSCLC 92.9% | 786-0 renal 88.9% | COLO 205 colon 99.5% | DU-145 prostate 102% | K-562 leukemia 103% | MALME-3M melanoma 85.5% | MDA-MB-231 breast 85.2% | RXF 393 renal 97.4% | SF-268 CNS 95.6% | SF-295 CNS 86.2% | SF-539 CNS 102% | UACC-257 melanoma 99.5% | M14 melanoma 86.4%

CC1CCC2(C(=O)O)CCC3(C)C(=CCC4C5(C)CCC(O)C(C)(C)C5CCC43C)C2C1C (stereo unspecified)
-31.3% (active) and 76.1% (inactive): 786-0 renal
5.46% (active) and 102% (inactive): HOP-62 NSCLC
inactive: NCI-H23 lung 91.9% and 88.2% | NCI-H226 lung 67.9% and 98% | NCI-H322M lung 67.3% and 92.7% | NCI-H460 lung 44.5% and 89.9% | NCI-H522 lung 31.1% and 84.1% | A549/ATCC NSCLC 24% and 75.4% | COLO 205 colon 78.5% and 110% | DU-145 prostate 44% and 75.8% | K-562 leukemia 14.4% and 62.6% | MALME-3M melanoma 81.4% and 88.9% | MDA-MB-231 breast 28.1% and 71.6% | RXF 393 renal 40.9% and 79.5% | SF-268 CNS 28.9% and 75.7% | SF-295 CNS 28% and 89.7% | SF-539 CNS 43.1% and 79% | UACC-257 melanoma 39.8% and 90.1% | M14 melanoma 41.1%

O=CN1CCCCC1
inactive: NCI-H23 lung 91.5% | NCI-H226 lung 105% | NCI-H322M lung 99.4% | HOP-62 NSCLC 102% | NCI-H522 lung 104% | 786-0 renal 102% | COLO 205 colon 136% | DU-145 prostate 114% | K-562 leukemia 104% | MALME-3M melanoma 103% | MDA-MB-231 breast 104% | SF-268 CNS 105% | SF-295 CNS 97.8% | SF-539 CNS 99.8% | UACC-257 melanoma 104% | M14 melanoma 121%

O=C(Cc1ccccc1)c1ccc(O)c(Cl)c1
inactive: NCI-H23 lung 24% | NCI-H226 lung 83.7% | HOP-62 NSCLC 70.4% | NCI-H460 lung 32.3% | NCI-H522 lung 10.3% | A549/ATCC NSCLC 96.4% | 786-0 renal 26.8% | COLO 205 colon 55.4% | DU-145 prostate 18.5% | K-562 leukemia 21.4% | MALME-3M melanoma 50.2% | MDA-MB-231 breast 49.8% | RXF 393 renal 41.7% | SF-268 CNS 41.7% | SF-295 CNS 47.8% | SF-539 CNS 32.9% | UACC-257 melanoma 66.7% | M14 melanoma 30.1%

C#CCOC(=O)Nc1ccccc1
inactive: NCI-H23 lung 98.9% | NCI-H226 lung 108% | HOP-62 NSCLC 113% | NCI-H460 lung 103% | NCI-H522 lung 101% | A549/ATCC NSCLC 97.4% | 786-0 renal 94.7% | COLO 205 colon 106% | DU-145 prostate 106% | K-562 leukemia 96.9% | MALME-3M melanoma 115% | MDA-MB-231 breast 116% | RXF 393 renal 124% | SF-268 CNS 105% | SF-295 CNS 107% | SF-539 CNS 97.5% | UACC-257 melanoma 93.7% | M14 melanoma 103%

NC1CCC(C(=O)O)CC1 (stereo unspecified)
inactive: NCI-H23 lung 111% and 108% | NCI-H226 lung 104% and 99.6% | NCI-H322M lung 117% and 105% | HOP-62 NSCLC 100% and 91.2% | NCI-H460 lung 98.9% and 104% | HOP-92 NSCLC 83.3% and 91.7% | NCI-H522 lung 97.4% and 96% | 786-0 renal 102% and 103% | COLO 205 colon 105% and 107% | DU-145 prostate 108% and 115% | K-562 leukemia 107% and 109% | MALME-3M melanoma 115% and 106% | MDA-MB-231 breast 97.3% and 113% | RXF 393 renal 112% and 106% | SF-268 CNS 105% | SF-295 CNS 106% and 110% | SF-539 CNS 98.9% and 102% | UACC-257 melanoma 107% and 113% | M14 melanoma 96.5% and 99.3%

Cn1cnc([N+](=O)[O-])c1Sc1ncn[nH]1
inactive: NCI-H23 lung 91.7% | NCI-H226 lung 102% | NCI-H322M lung 101% | HOP-62 NSCLC 96.9% | NCI-H460 lung 115% | NCI-H522 lung 82.9% | 786-0 renal 102% | DU-145 prostate 108% | K-562 leukemia 137% | MALME-3M melanoma 91.6% | MDA-MB-231 breast 106% | RXF 393 renal 26.1% | SF-268 CNS 106% | SF-295 CNS 116% | SF-539 CNS 103% | M14 melanoma 95.9%
active: UACC-257 melanoma 4.36%

O=c1[nH]cnc2c1ncn2C1OC(CO)C(O)C1O (stereo unspecified)
inactive: NCI-H23 lung 116% and 104% and 109% | NCI-H226 lung 108% and 103% and 97.4% | NCI-H322M lung 112% and 137% and 102% | HOP-62 NSCLC 104% and 110% and 96.5% | NCI-H522 lung 107% and 100% and 93.2% | A549/ATCC NSCLC 112% and 102% and 107% | 786-0 renal 106% and 111% and 107% | COLO 205 colon 114% and 118% and 113% | DU-145 prostate 126% and 133% and 112% | K-562 leukemia 105% and 108% and 113% | MALME-3M melanoma 131% and 124% and 110% | MDA-MB-231 breast 110% and 105% and 108% | RXF 393 renal 129% and 118% | SF-268 CNS 114% and 112% and 94.2% | SF-295 CNS 124% and 111% and 88.8% | SF-539 CNS 113% and 96.1% | UACC-257 melanoma 104% and 119% | M14 melanoma 100% and 107% and 98.2%

COc1cc(C(O)C2C(=O)OCC2C2(c3ccc4c(c3)OCO4)SCCCS2)cc(OC)c1OC (stereo unspecified)
inactive: NCI-H23 lung 93.8% | NCI-H226 lung 100% | NCI-H322M lung 104% | HOP-62 NSCLC 101% | NCI-H522 lung 86.5% | 786-0 renal 103% | COLO 205 colon 94.2% | DU-145 prostate 103% | K-562 leukemia 97.7% | MALME-3M melanoma 91.1% | MDA-MB-231 breast 95.3% | RXF 393 renal 101% | SF-268 CNS 94.3% | SF-295 CNS 92.9% | SF-539 CNS 102% | UACC-257 melanoma 104% | M14 melanoma 96.8%

CC(C)C(C)(C)c1ccc(O)cc1
inactive: NCI-H23 lung 103% | NCI-H226 lung 99.3% | NCI-H322M lung 102% | HOP-62 NSCLC 104% | NCI-H522 lung 99.7% | A549/ATCC NSCLC 102% | COLO 205 colon 108% | DU-145 prostate 107% | K-562 leukemia 50.4% | MALME-3M melanoma 107% | MDA-MB-231 breast 108% | RXF 393 renal 112% | SF-268 CNS 99.8% | SF-295 CNS 118% | SF-539 CNS 99.4% | UACC-257 melanoma 104% | M14 melanoma 105%

O=[N+]([O-])c1cccc(SSc2cccc([N+](=O)[O-])c2)c1
inactive: NCI-H23 lung 98.8% | NCI-H226 lung 106% | HOP-62 NSCLC 89.8% | NCI-H522 lung 96.8% | 786-0 renal 103% | COLO 205 colon 82.1% | DU-145 prostate 112% | K-562 leukemia 94.3% | MALME-3M melanoma 97.2% | MDA-MB-231 breast 95.4% | RXF 393 renal 123% | SF-268 CNS 106% | SF-295 CNS 108% | SF-539 CNS 102% | UACC-257 melanoma 110% | M14 melanoma 94.2%

CC(=O)OCC1OC(OC(C)=O)C(OC(C)=O)C(OC(C)=O)C1OC(C)=O (stereo unspecified)
inactive: NCI-H23 lung 107% and 95.6% | NCI-H226 lung 94.9% and 99.6% | HOP-62 NSCLC 83.4% | NCI-H460 lung 112% and 104% | NCI-H522 lung 103% | A549/ATCC NSCLC 103% and 96.6% | 786-0 renal 102% and 106% | COLO 205 colon 104% and 107% | DU-145 prostate 107% and 102% | K-562 leukemia 111% and 95.9% | MALME-3M melanoma 99.8% | MDA-MB-231 breast 124% and 109% | RXF 393 renal 102% and 106% | SF-268 CNS 108% and 99% | SF-295 CNS 98.2% | SF-539 CNS 99.6% and 103% | UACC-257 melanoma 95.4% and 101% | M14 melanoma 99.6% and 103%

CC(=O)NCC(=O)c1ccc([N+](=O)[O-])cc1
inactive: NCI-H23 lung 95% | NCI-H226 lung 98% | HOP-62 NSCLC 95.8% | NCI-H522 lung 109% | A549/ATCC NSCLC 101% | 786-0 renal 103% | COLO 205 colon 105% | DU-145 prostate 109% | K-562 leukemia 101% | MALME-3M melanoma 101% | MDA-MB-231 breast 97.7% | SF-268 CNS 99.1% | SF-295 CNS 106% | SF-539 CNS 109% | UACC-257 melanoma 101% | M14 melanoma 109%
